# Assay results as given in PubChem BioAssay (Tox21).
# “And” between values parts separate entries of the source, which are not always exact repeats. Equal values may be shown once. Results filed as inconclusive are left out. Unmarked numbers belong to inactive results. The source made the active and inactive calls. The call rests on the fitted dose curve; in most records, active means well fitted activation curve with a large enough effect in the repeat runs; inconclusive means weak or mixed curves; inactive means flat fitted curve, though single readings scatter.
# Test: A CellTox Green Cytotoxicity Assay to monitor cytotoxicity in HEK293 cells - 32 hour (AID 1224881); further: nearly all actives have a fitted effect of over 40% in size
# Settings: CellTox Green fluorescence; series mostly up to 76.8 µM; cytotoxicity increase: at the top concentration
# From the text: National Center for Advancing Translational Sciences [NCATS]
# NIH Chemical Genomics Center [NCGC]
# U.S. Environmental Protection Agency [EPA]
# National Institutes of Environmental Health Sciences [NIEHS]
# National Toxicology Program [NTP]
# Cell-based models are critical for drug discovery. Determining the natural cytotoxic effects resulting from test compounds is an essential research activity. A CellTox Green Cytotoxicity Assay to monitor cytotoxicity in real time of continues cell culture during 40 hours of the compound treatment was used to screen Tox21 10K library compounds in Hek293 cells. CellTox Green Cytotoxicity Assay is a nonlytic, homogeneous, biofluorescent method to measure cytotoxicity in cell culture after experimental manipulation. The assay system uses a proprietary asymmetric cyanine dye that is excluded from viable cells but preferentially stains the dead cell's DNA. […] Viable cells produce no appreciable increases in fluorescence. Therefore, the fluorescence signal produced by the binding interaction with dead cell DNA is proportional to cytotoxicity.
# The mixture of Hek293 cell suspension and reagents were dispensed at 600cells/6 ul/well in 1536-well tissue culture treated black solid bottom plates using a Multidrop dispenser. After the assay plates were incubated at a 37 C/5% CO2 incubator for 5 hours, 23 nL of compounds dissolved in DMSO, positive and negative controls was transferred to the assay plate by a pintool work station. The plates were incubated at 37 C for 40 hours. The fluorescence intensity were measured at 0h, 8h, 16h, 24h, 32h and 40h time points using ViewLux plate reader during compound treatment.
# On the % scale 0 is the no-effect control and ±100 the full control effect; potency means the concentration at half of the fitted maximal effect.
Structure (SMILES),Potency,cytotoxicity increase
C[C@H](N)[C@H](O)c1ccc(O)c(O)c1,19 µM (active),–
CC1(C)CC(=O)CC(C)(C)N1[O],–,-1.28%
CCCN(CCC)c1c([N+](=O)[O-])cc(C(C)C)cc1[N+](=O)[O-],inactive,–
FC(Cl)(Cl)C(F)(Cl)Cl,–,-1.44%
Cc1cnc(C2=NC(C)(C(C)C)C(=O)N2)c(C(=O)O)c1 (stereo not given),–,-3.92%
C=CC(=O)OCC,–,-11.9%
CCCCCCCCn1sccc1=O,55.1 µM (active) and 25.7 µM (active),–
Clc1ccc(Cl)c(Cl)c1,inactive,–
CCC(C)(C)O,–,-19.6%
CCCN(CCC)C(=O)Cc1c(-c2ccc(Cl)cc2)nc2ccc(Cl)cn12,–,4.3% [at 35.3 µM]
OC[P+](CO)(CO)CO,inactive,–
COc1cc(CC#N)cc(OC)c1OC,–,-7.01% [at 35.3 µM]
CCCCCCCCP(=O)(O)O,–,-0.557%
COc1ccccc1N1CCNCC1,–,-15.1% [at 35.3 µM]
CC(C)(C)c1ccc(CCOc2ncnc3ccccc23)cc1,–,-0.257%
ClCc1ccccc1Cl,–,3.07%
C=C(C)C(=O)OCCCCOC(=O)C(=C)C,–,-0.226%
CCOC(=O)C1OC1(C)c1ccccc1 (stereo not given),–,-2.95%
OCCCl,–,5.88%
O=C([O-])c1ccccn1.O=C([O-])c1ccccn1.O=C([O-])c1ccccn1.[Cr+3],–,16.7%

Structure (SMILES),Potency,cytotoxicity increase
CC[N+]1(C)CCCC(OC(=O)C(O)(c2ccccc2)c2ccccc2)C1 (stereo not given),–,-6.28% [at 35.3 µM]
CCCBr,–,-9.88%
CCOP(=O)(O)C(N)=O,–,5.23%
CCCCCCCCCCCC[N+](C)(C)CCOc1ccccc1,17.4 µM (active) and 23.9 µM (active),–
CC1(C)[C@H](C(=O)O[C@H](C#N)c2cccc(Oc3ccccc3)c2)[C@@H]1C=C(Br)Br,inactive,–
CCC1CCC(=O)O1 (stereo not given),–,0.447%
C1CCNCC1,–,7.06%
CN(C)c1ccc(N=O)cc1,11 µM (active) and 19.5 µM (active),–
CCOC(C(=O)OCCN(C)C)(c1ccccc1)c1ccccc1,–,0.542% [at 35.3 µM]
CC(O)CN1CCN(CC(=O)[O-])CCN(CC(=O)[O-])CCN(CC(=O)[O-])CC1.[Gd+3] (stereo not given),–,-5.52% [at 35.3 µM]
O=C(Cl)OCCOCCOC(=O)Cl,–,-7.47%
Nc1cccc2ccccc12,inactive,–
CCCCCCCCCCCCN(C)C,–,-8.88%
CC(C)CCCCCCCOC(=O)c1ccccc1C(=O)OCCCCCCCC(C)C,–,-3.53%
FC(F)OC(F)(F)C(F)Cl (stereo not given),–,-7.68%
CN[C@@H](C)[C@H](O)c1ccccc1,–,-2.64% [at 35.3 µM]
O=C(Cc1ccccc1)c1ccccc1,–,11.5%
CCCC1CCCCN1 (stereo not given),–,4.06% [at 35.3 µM]
O=C(O)COc1cc(Cl)c(Cl)cc1Cl,inactive,–
CN1C(=O)CN=C(c2ccccc2)c2cc([N+](=O)[O-])ccc21,–,-5.67% [at 35.3 µM]
